Laboratory results published in PubChem BioAssay (Tox21).
Where “and” joins values, the source holds several entries; their conditions need not be identical. Equal entries are not always repeated. Calls of active or inactive are those of the source. Unless noted, calls follow the shape of the dose curve; as a rule, active = well fitted curve in the direction sought with a large enough effect in the repeat runs; inconclusive = weak or mixed curves; inactive = no such curve, though single readings can be large; an effect the other way counts as inactive or inconclusive.

Key:
[1] = qHTS assay to identify small molecule antagonists of the thyroid receptor (TR) signaling pathway - cell viability counter screen (AID 743064); also: nearly all actives have a fitted effect of over 50% in size; also: potency is read from the fitted curve at half-maximal effect
In short: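 In-well cytotoxicity read by CellTiter-Fluor (30 min, 37 C) following 23.5 h exposure of GH3 cells bearing a TRE-luciferase sensor. Compounds were added alongside 1 nM (final) T3 to drive TR transactivation.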

[2] = qHTS assay to identify small molecule antagonists of the estrogen receptor alpha (ER-alpha) signaling pathway - cell viability counter screen (AID 743074; calls by dose curve;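 also: HEK293 cells carrying ER-alpha-UAS-bla reporter stimulated with 17beta-estradiol; nearly all actives have a fitted effect of over 45% in size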; also: potency is read from the fitted curve at half-maximal effect)
[3] = qHTS assay to identify small molecule antagonists of the estrogen receptor alpha (ER-alpha) signaling pathway using the BG1 cell line - cell viability counter screen (AID 743081);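 also: compound given together with 17beta-estradiol as the ER stimulus; nearly all actives have a fitted effect of over 45% in size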; also: potency is read from the fitted curve at half-maximal effect; as to activity change, negative = cytotoxicity: series mostly up to about 70 µM; % is scaled to controls: 0 for no effect and ±100 for the full control effect
[4] = biological target: Aromatase (Homo sapiens) (UniProt P11511); experiment: qHTS assay to identify aromatase inhibitors (AID 743083); also: nearly all actives have a fitted effect of over 55% in size; also: potency is read from the fitted curve at half-maximal effect
Chain of Aromatase (Homo sapiens) (P11511 whole entry, looked up): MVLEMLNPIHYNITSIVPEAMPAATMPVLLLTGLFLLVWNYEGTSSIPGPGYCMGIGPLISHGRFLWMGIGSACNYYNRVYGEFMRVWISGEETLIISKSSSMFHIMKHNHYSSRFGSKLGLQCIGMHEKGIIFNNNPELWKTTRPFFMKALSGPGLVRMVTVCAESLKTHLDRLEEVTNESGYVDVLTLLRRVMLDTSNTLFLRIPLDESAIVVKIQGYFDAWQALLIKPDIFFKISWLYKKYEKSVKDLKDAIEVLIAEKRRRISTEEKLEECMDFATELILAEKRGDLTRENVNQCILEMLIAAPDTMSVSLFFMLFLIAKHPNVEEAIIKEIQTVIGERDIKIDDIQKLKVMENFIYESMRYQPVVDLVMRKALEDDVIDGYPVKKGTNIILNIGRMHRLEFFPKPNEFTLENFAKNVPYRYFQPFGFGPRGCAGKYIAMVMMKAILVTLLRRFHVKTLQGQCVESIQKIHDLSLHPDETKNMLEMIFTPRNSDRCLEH

[5] = qHTS assay to identify aromatase inhibitors - cell viability counter screen (AID 743084);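 also: cells stimulated with testosterone during compound exposure; % is scaled to controls: 0 for no effect and ±100 for the full control effect; nearly all actives have a fitted effect of over 55% in size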
[6] = biological target: Aryl hydrocarbon receptor (Homo sapiens) (UniProt P35869); experiment: qHTS assay to identify small molecule that activate the aryl hydrocarbon receptor (AhR) signaling pathway (AID 743085); also: nearly all actives have a fitted effect of over 15% in size; also: potency is read from the fitted curve at half-maximal effect
Chain of Aryl hydrocarbon receptor (Homo sapiens) (P35869 whole entry, looked up): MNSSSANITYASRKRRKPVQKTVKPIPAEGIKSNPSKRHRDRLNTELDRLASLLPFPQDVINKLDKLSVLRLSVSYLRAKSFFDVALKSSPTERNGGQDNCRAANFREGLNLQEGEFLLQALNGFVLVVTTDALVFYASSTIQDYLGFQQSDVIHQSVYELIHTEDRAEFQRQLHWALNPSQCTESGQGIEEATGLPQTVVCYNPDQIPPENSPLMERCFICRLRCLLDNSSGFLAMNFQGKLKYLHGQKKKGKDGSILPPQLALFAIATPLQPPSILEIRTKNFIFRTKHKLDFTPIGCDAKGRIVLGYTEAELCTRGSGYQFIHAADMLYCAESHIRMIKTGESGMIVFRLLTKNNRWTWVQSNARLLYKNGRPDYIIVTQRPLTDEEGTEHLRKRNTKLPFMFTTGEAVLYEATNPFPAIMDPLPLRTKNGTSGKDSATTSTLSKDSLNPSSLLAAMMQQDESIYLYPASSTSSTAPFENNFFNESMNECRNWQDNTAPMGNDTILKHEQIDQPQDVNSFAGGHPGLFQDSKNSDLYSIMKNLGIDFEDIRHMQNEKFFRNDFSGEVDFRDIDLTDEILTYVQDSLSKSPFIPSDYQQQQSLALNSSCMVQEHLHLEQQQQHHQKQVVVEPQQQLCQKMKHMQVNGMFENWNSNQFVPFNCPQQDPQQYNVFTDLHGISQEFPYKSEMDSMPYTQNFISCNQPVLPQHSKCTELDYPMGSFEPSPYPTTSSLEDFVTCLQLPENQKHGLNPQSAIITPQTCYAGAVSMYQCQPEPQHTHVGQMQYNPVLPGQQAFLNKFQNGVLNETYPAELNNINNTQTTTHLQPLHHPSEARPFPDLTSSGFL
In short: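 Luminescence (ONE-Glo) from a dioxin-responsive-element luciferase reporter in HG2L7.5c1 HepG2 cells after 24 hr compound exposure at 37C; viability measured by CellTiter-Fluor fluorescence beforehand.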

[7] = biological target: Peroxisome proliferator-activated receptor gamma (Homo sapiens) (UniProt P37231); experiment: qHTS assay to identify small molecule agonists of the peroxisome proliferator-activated receptor gamma (PPARg) signaling pathway (AID 743094; active = well fitted activation curve with a large enough effect in the signal ratio in the repeat runs, not every such curve was filed as active; inconclusive = weak or mixed curves, or effect the other way; inactive = no such curve, though single readings can be large or run the other way; the % refers to the signal ratio; also: % is scaled to controls: 0 for no effect and ±100 for the full control effect)
Chain of Peroxisome proliferator-activated receptor gamma (Homo sapiens) (P37231 whole entry, looked up): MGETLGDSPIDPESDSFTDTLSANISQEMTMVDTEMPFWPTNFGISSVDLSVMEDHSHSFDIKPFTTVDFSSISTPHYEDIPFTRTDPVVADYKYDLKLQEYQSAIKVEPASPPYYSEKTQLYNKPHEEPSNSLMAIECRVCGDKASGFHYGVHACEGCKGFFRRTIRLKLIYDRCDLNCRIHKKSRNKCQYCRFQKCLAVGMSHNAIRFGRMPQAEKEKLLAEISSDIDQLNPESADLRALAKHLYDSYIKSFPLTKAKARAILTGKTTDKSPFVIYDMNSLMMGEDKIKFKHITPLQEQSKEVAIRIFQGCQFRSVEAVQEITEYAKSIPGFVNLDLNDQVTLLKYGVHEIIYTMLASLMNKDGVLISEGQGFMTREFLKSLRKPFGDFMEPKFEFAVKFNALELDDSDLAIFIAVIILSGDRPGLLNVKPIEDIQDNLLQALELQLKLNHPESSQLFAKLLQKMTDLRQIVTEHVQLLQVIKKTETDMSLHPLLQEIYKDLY
In short: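 Agonist activity was taken from a beta-lactamase reporter (FRET substrate, 1 h at room temperature) in HEK293H cells carrying a PPARg UAS-bla construct. Compounds in DMSO were incubated 17 h at 37C after a 5 h cell pre-incubation.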

[8] = qHTS assay for small molecule agonists of the antioxidant response element (ARE) signaling pathway (AID 743202; active = well fitted activation curve with a large enough effect in the signal ratio in the repeat runs, not every such curve was filed as active; inconclusive = weak or mixed curves, or effect the other way; inactive = no such curve, though single readings can be large or run the other way; the % refers to the signal ratio; also: potency is read from the fitted curve at half-maximal effect)
In short: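 After 16 hours of compound treatment at 37 C, HepG2 cells with a stably integrated ARE-driven beta-lactamase reporter were loaded 2 hours at room temperature with LiveBLAzer B/G FRET substrate and fluorescence intensity measured.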

[9] = qHTS assay for small molecule agonists of the antioxidant response element (ARE) signaling pathway - cell viability counter screen (AID 743203; calls by dose curve; also: nearly all actives have a fitted effect of over 55% in size; also: potency is read from the fitted curve at half-maximal effect)
In short: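 Viability counter screen: CellTiter-Glo luminescence, read after 30 min at room temperature, in ARE-bla HepG2 wells. Compound exposure lasted 16 h at 37C/5% CO2, following a 5 h pre-incubation of the cells after plating.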

[10] = qHTS assay for small molecule activators of the heat shock response signaling pathway - cell viability counter screen (AID 743209); also: nearly all actives have a fitted effect of over 50% in size; also: potency is read from the fitted curve at half-maximal effect
In short: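 Cytotoxicity counter screen run in the same wells as the heat-shock bla reporter assay: HeLa HSE-bla cells, 5 h compound exposure at 37 C, viability read by CellTiter-Glo luminescence.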

[11] = qHTS assay for small molecule activators of the heat shock response signaling pathway (AID 743210; active = well fitted activation curve with a large enough effect in the signal ratio in the repeat runs, with a control signal flat, not every such curve was filed as active; inconclusive = weak or mixed curves; the % refers to the signal ratio; also: series mostly up to about 63 µM; % is scaled to controls: 0 for no effect and ±100 for the full control effect)
In short: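 Compound exposure lasted 5 h at 37 C in HeLa cells carrying a heat-shock-element-driven beta-lactamase reporter. Read-out: fluorescence intensity after 2.5 h room-temperature loading with LiveBLAzer B/G FRET substrate.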

[12] = biological target: Estrogen receptor (Homo sapiens) (UniProt P03372); experiment: qHTS assay to identify small molecule agonists of the estrogen receptor alpha (ER-alpha) signaling pathway (AID 743075; calls by dose curve;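 also: HEK293 GripTite cells with ER-alpha and UAS-driven beta-lactamase reporter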; also: potency is read from the fitted curve at half-maximal effect)
Chain of Estrogen receptor (Homo sapiens) (P03372 whole entry, looked up): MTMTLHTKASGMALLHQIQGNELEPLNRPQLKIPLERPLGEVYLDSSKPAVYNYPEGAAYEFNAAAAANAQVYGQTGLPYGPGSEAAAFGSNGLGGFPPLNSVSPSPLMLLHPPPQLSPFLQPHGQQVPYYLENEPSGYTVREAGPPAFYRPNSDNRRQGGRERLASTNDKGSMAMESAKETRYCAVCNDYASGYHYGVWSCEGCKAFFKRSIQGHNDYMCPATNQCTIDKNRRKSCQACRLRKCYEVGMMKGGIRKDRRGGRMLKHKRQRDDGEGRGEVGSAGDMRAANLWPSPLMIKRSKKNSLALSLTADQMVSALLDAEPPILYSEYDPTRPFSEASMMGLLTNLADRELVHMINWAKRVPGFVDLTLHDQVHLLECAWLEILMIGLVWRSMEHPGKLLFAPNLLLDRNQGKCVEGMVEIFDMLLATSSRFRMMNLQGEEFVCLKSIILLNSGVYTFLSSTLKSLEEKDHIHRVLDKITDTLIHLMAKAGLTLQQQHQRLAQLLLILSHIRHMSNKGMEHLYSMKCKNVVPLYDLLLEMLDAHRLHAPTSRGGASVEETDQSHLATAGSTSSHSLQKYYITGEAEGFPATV

[13] = qHTS assay to identify small molecule that activate the aryl hydrocarbon receptor (AhR) signaling pathway - cell viability counter screen (AID 743086);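 also: HepG2 liver cells carrying the AhR DRE luciferase reporter; series mostly up to about 70 µM; % is scaled to controls: 0 for no effect and ±100 for the full control effect; nearly all actives have a fitted effect of over 45% in size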
In short: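 Cytotoxicity counter screen: CellTiter-Fluor signal (30 min, 37 C) in 4000 HepG2 cells/well carrying the DRE-luciferase reporter, following 24 h compound exposure at 37 C.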

[14] = qHTS assay to identify small molecule antagonists of the peroxisome proliferator-activated receptor gamma (PPARg) signaling pathway - cell viability counter screen (AID 743194); also: nearly all actives have a fitted effect of over 55% in size; also: potency is read from the fitted curve at half-maximal effect
In short: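 Viability was measured as CellTiter-Glo luminescence in GeneBLAzer PPARg UAS-bla HEK293H cells. These cells had been exposed 17 h at 37 C to compounds together with rosiglitazone at 50 nM final, with the beta-lactamase readout taken in the same wells.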

[15] = qHTS assay to identify small molecule antagonists of the estrogen receptor alpha (ER-alpha) signaling pathway using the BG1 cell line (AID 743080; calls by dose curve;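 also: BG1 cells stimulated with 17beta-estradiol alongside compound; nearly all actives have a fitted effect of over 25% in size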; also: potency is read from the fitted curve at half-maximal effect)
In short: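 Quantitative HTS on the Tox21 10K library: BG1 cells with endogenous ER-alpha and ERE-luciferase reporter, 17beta-estradiol stimulation, 21.5 h compound exposure, luminescence endpoint with parallel fluorescence cytotoxicity counter-read.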

[16] = biological target: Peroxisome proliferator-activated receptor gamma (Homo sapiens) (UniProt P37231); experiment: qHTS assay to identify small molecule antagonists of the peroxisome proliferator-activated receptor gamma (PPARg) signaling pathway (AID 743191; calls by dose curve; also: series mostly up to about 63 µM; % is scaled to controls: 0 for no effect and ±100 for the full control effect; nearly all actives have a fitted effect of over 30% in size)
In short: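 Beta-lactamase reporter under UAS control in HEK293H PPARg-bla cells; compound treatment 17 h at 37C. Read-out: fluorescence intensity after 1 h room-temperature incubation with LiveBLAzer B/G FRET substrate.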

[17] = biological target: Estrogen receptor (Homo sapiens) (UniProt P03372); experiment: qHTS assay to identify small molecule agonists of the estrogen receptor alpha (ER-alpha) signaling pathway using the BG1 cell line (AID 743079); also: nearly all actives have a fitted effect of over 20% in size; also: potency is read from the fitted curve at half-maximal effect
[18] = biological target: Estrogen receptor (Homo sapiens) (UniProt P03372); experiment: qHTS assay to identify small molecule antagonists of the estrogen receptor alpha (ER-alpha) signaling pathway (AID 743069; active = well fitted curve in the direction sought with a large enough effect in the signal ratio in the repeat runs, not every such curve was filed as active; inconclusive = weak or mixed curves, or effect the other way; inactive = no such curve, though single readings can be large or run the other way; the % refers to the signal ratio; also: potency is read from the fitted curve at half-maximal effect)
In short: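 Antagonist mode: compounds in DMSO were co-added with 17beta-estradiol to ER-alpha-bla HEK293 cells (2% charcoal-stripped serum) and left 18 h at 37C. Reporter inhibition was measured as FRET fluorescence after 2 h LiveBLAzer substrate at room temperature.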

[19] = tested on: thyroid hormone receptor (rat, GH3 cells); experiment: qHTS assay to identify small molecule agonists of the thyroid receptor (TR) signaling pathway (AID 743066; calls by dose curve; also: % is scaled to controls: 0 for no effect and ±100 for the full control effect)
[20] = qHTS assay to identify small molecule antagonists of the thyroid receptor (TR) signaling pathway (AID 743065)
In short: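 Antagonism measured as loss of luciferase signal in GH3 cells stably carrying a TRE-luciferase reporter, co-treated with compound and T3 (1 nM final) for 23.5 h at 37 C. Viability was read in the same well by CellTiter-Fluor.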

CC1(C)CCC[C@]2(C)[C@H]3CCO[C@]3(C)CC[C@@H]12
inactive: Potency [1] | Potency [2] | Potency [3] | Potency [4] | Potency [5] | Potency [6] | Potency [7] | Potency [8] | Potency [9] | Potency [10] | Potency [11]

CN1CCN2c3ccccc3Cc3ccccc3C2C1 (stereo unspecified)
active: Potency [1] 26.6 µM | Potency [2] 23.9 µM | Potency [3] 26.6 µM
inactive: Potency [12] | Potency [4] | Potency [5] | Potency [6] | Potency [13] | Potency [7] | Potency [14] | Potency [9] | Potency [10] | Potency [11]

COC1=C(OC)C(=O)C(CCCCCCCCCCO)=C(C)C1=O
inactive: Potency [2] | Potency [12] | Potency [3] | Potency [6] | Potency [13] | Potency [8] | Potency [9] | Potency [11]
active: Potency [4] 29.8 µM

CN(C)[C@@H](CCOc1cccc2ccccc12)c1ccccc1
inactive: Potency [10]

CCC(C)n1ncn(-c2ccc(N3CCN(c4ccc(OC[C@H]5CO[C@](Cn6cncn6)(c6ccc(Cl)cc6Cl)O5)cc4)CC3)cc2)c1=O (stereo partly specified)
active: Potency [15] 13.3 µM
inactive: Potency [2] | Potency [12] | Potency [3] | Potency [4] | Potency [5] | Potency [6] | Potency [13] | Potency [7] | Potency [16] | Potency [9] | Potency [10]

C#C[C@]1(OC(C)=O)CC[C@H]2[C@@H]3CCC4=C[C@@H](OC(C)=O)CC[C@@H]4[C@H]3CC[C@@]21C
active: Potency [12] 0.0085 µM [inconclusive] | Potency [17] 0.7 nM and 4.7 nM | Potency [15] 33.5 µM | Potency [8] 26.6 µM
inactive: Potency [2] | Potency [3] | Potency [4] | Potency [5] | Potency [6] | Potency [13] | Potency [7] | Potency [14] | Potency [9] | Potency [10] | Potency [11]

Cc1c(F)c(N2CCNC(C)C2)cc2c1c(=O)c(C(=O)O)cn2C1CC1 (stereo unspecified)
inactive: Potency [18] | Potency [2] | Potency [12] | Potency [17] | Potency [15] | Potency [3] | Potency [4] | Potency [5] | Potency [6] | Potency [13] | Potency [7] | Potency [14] | Potency [9] | Potency [10] | Potency [11]

O=C(O)CN(CCN(CC(=O)O)CC(=O)O)CC(=O)O
inactive: Potency [2] | Potency [3] | Potency [4] | Potency [5] | Potency [6] | Potency [13] | activity change, negative = cytotoxicity [14] 4.6% [at 2.7 µM] | activation [8] -0.355% [at 3.74 µM] | viability change, negative = cytotoxic [9] -5.36% [at 3.74 µM] | activity change, negative = cytotoxicity [10] 20.3% [at 2.7 µM] | activation [11] 0.0247% [at 2.7 µM]

CCCCCC/C=C\CCCCCCCC(=O)O
inactive: Potency [18] | Potency [2] | Potency [12] | Potency [17] | Potency [15] | Potency [3] | Potency [4] | Potency [5] | Potency [6] | Potency [13] | Potency [8] | Potency [9]

Cc1c(C)c([N+](=O)[O-])c(C(C)(C)C)c([N+](=O)[O-])c1C
inactive: Potency [18] | Potency [12] | Potency [17] | Potency [15] | Potency [3] | Potency [5] | Potency [6] | Potency [13] | Potency [7] | Potency [8] | Potency [9] | Potency [10] | Potency [11]

CC1=CCC(=C(C)C)CC1
inactive: Potency [18] | Potency [2] | Potency [12] | Potency [15] | Potency [3] | Potency [4] | Potency [5] | Potency [6] | Potency [13] | Potency [7] | Potency [14] | Potency [9] | Potency [10] | Potency [11]
active: Potency [17] 68.6 µM

C[Si](Cl)(c1ccccc1)c1ccccc1
inactive: outcome [19] | Potency [2] | Potency [12] | Potency [17] | Potency [15] | Potency [3] | Potency [5] | Potency [6] | Potency [13] | Potency [7] | Potency [14] | Potency [9] | Potency [10] | Potency [11]

Nc1cc(Cl)c(O)c(Cl)c1
inactive: outcome [19] | Potency [2] | Potency [12] | Potency [17] | Potency [15] | Potency [3] | Potency [4] | Potency [5] | Potency [13] | Potency [9] | Potency [10]
active: Potency [6] 61.1 µM

CC/C=C\CCCCCO
inactive: outcome [19] | Potency [2] | Potency [3] | Potency [13] | Potency [8] | Potency [9] | Potency [10] | Potency [11]

Cc1cccc(C)c1NC(=O)c1ccc(N)cc1
inactive: Potency [14] | Potency [8] | Potency [9] | Potency [10] | Potency [11]

COc1ccc2c(c1)c(CC(=O)OC/C=C(\C)CC/C=C(\C)CCC=C(C)C)c(C)n2C(=O)c1ccc(Cl)cc1
inactive: Potency [14] | Potency [9]

CC(C)=CCNc1ncnc2c1ncn2[C@@H]1O[C@H](CO)[C@@H](O)[C@H]1O
active: Potency [14] 9.44 µM | Potency [9] 5.96 µM | Potency [10] 13.3 µM
inactive: Potency [11]

C#C[C@]1(O)CC[C@H]2[C@@H]3[C@H](C)CC4=C(CCC(=O)C4)[C@H]3CC[C@@]21C
inactive: Potency [2] | Potency [15] | Potency [3] | Potency [4] | Potency [5] | Potency [6] | Potency [13] | Potency [14] | Potency [9] | Potency [10]
active: Potency [20] 26.6 µM | Potency [12] 0.0134 µM [inconclusive] | Potency [17] 0.0038 µM | Potency [8] 23.7 µM

Cc1cc(C)c(/C=C2\C(=O)Nc3ccccc32)[nH]1
inactive: outcome [19] | Potency [2] | Potency [17] | Potency [4] | Potency [5] | Potency [13] | Potency [7] | Potency [14] | Potency [9] | Potency [10] | Potency [11]
active: Potency [18] 26.8 µM [inconclusive]

O=C(O)Cc1ccc2c(c1)C(=O)c1ccccc1CO2
inactive: Potency [9] | Potency [10] | Potency [11]
